In general, AC50 refers to the concentration giving half of the maximal activity seen.

Active and inactive are the calls of the source. Rule for the calls: active = hit-call score of the fitted dose curve at least 0.9, where 1 is the maximum; inactive = score below 0.9.

Sequence of Signal transducer and activator of transcription 3 (Homo sapiens) (P40763 whole entry, looked up): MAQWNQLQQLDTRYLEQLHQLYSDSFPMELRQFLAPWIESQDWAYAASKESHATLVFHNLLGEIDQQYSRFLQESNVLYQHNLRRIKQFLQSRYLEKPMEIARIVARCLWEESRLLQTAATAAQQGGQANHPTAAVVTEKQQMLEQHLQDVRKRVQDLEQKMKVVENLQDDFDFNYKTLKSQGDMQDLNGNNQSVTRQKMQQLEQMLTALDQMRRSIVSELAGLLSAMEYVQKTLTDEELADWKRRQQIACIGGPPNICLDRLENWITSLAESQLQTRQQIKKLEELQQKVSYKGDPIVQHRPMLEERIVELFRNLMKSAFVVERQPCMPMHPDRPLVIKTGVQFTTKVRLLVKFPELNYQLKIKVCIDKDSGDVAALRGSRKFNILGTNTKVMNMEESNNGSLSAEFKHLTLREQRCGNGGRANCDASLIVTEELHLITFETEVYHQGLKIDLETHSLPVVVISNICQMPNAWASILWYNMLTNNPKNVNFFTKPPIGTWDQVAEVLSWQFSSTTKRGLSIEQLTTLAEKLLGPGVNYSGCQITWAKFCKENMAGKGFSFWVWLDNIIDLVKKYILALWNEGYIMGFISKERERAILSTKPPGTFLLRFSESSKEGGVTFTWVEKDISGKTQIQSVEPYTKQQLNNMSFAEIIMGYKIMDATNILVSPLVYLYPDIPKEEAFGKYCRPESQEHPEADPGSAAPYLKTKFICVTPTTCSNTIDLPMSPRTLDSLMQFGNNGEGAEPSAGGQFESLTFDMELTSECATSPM

In this assay the target is Signal transducer and activator of transcription 3 (Homo sapiens) (UniProt P40763). Description: ATG_STAT3_CIS: Attagene CIS-FACTORIAL HepG2 Assay for human Signal Transducer and Activator of Transcription 3 (STAT3) (AID 2282963). To be noted: HepG2, Attagene cis-factorial STAT3 reporter transcription; actives raise or lower the signal. The method, then:
ATG_CIS is a cell-based, multiplexed-readout assay that uses HepG2, a human liver cell line, with measurements taken at 24 hours after chemical dosing in a 24-well plate.ATG_STAT3_CIS is one of 52 assay component(s) measured or calculated from the ATG_CIS assay. It is designed to make measurements of mRNA induction, a form of inducible reporter, as detected with fluorescence intensity signals by Reverse transcription polymerase chain reaction (RT-PCR) and Capillary electrophoresis technology.Data from the assay component ATG_STAT3_CIS was analyzed into 1 assay endpoint. This assay endpoint, ATG_STAT3_CIS, was analyzed with bidirectional fitting relative to DMSO as the negative control and baseline of activity. Using a type of inducible reporter, measures of mRNA for gain or loss-of-signal activity can be used to understand the reporter gene at the transcription factor-level as they relate to the gene STAT3. Furthermore, this assay endpoint can be referred to as a primary readout, because this assay has produced multiple assay endpoints where this one serves a reporter gene function. To generalize the intended target to other relatable targets, this assay endpoint is annotated to the dna binding intended target family, where the subfamily is stat protein.
Human liver HepG2 cells are transiently transfected with multiple reporter transcription units (MRTUs) in 6-well plates using FuGene 6 reagent (Roche; 3 ml FuGene/1 mg DNA). The MRTU constructs are regulated by a cis-regulating element (promoter). […] A major difference between the CIS and TRANS system is that in CIS activities of endogenous TFs are measured, whereas the TRANS assay evaluates changes in activities of exogenous, chimeric NR-Gal4 proteins. […] At the end of 24 hour incubation, total RNA was isolated using TriZol reagent (Invitrogen). The isolated RNA is then reverse-transcribed using oligo(dT) primer and Mo-MLV reverse transcriptase (Invitrogen) with DNAse I (Ambion) treatment for 30 min. The one-tenth of the produced cDNA was amplified by PCR using Taq DNA polymerase (Invitrogen) and two reporter sequence-specific primers. The PCR products were fluorescently labeled by primer extension with 6-arboxyfluorescein (6-FAM) 5'-labeled reporter sequence-specific primer (2 min at 95 C, 20 s at 68 C and 10 min at 72 C) and these products were digested with 5U of HpaI (New England Biolabs) for 2h at 37 C. The fragments were purified using Qiaquick PCR columns (Qiagen), analyzed on an ABI 3130xL genetic analyzer (Applied Biosystems) with peak positions identified by using a set of X-rhodamine (ROX)-labeled MapMarker1000 molecular weight standards (BioVentures). The raw capillary electrophoresis data was processed using Attagraph software (Attagene).
`NC(=O)C(F)(F)C(F)(F)C(F)(F)F`: the molecule was classed as inactive.

`N#Cc1ccccc1O`: the result was inactive.

Consider `COc1ccccc1C=O`, for which the molecule was called inactive.

As for `O=S(=O)(O)CCC(F)(F)C(F)(F)C(F)(F)C(F)(F)C(F)(F)C(F)(F)C(F)(F)C(F)(F)F`, the outcome was inactive.

On to `CCCCOC(=O)C(C)O` (stereo not given), for which the call was inactive.

Consider `CCCCC(CC)COC(=O)c1ccc(N(C)C)cc1` (stereo not given), for which the result was inactive.

Take `O=S(=O)(OCC(F)(F)F)C(F)(F)C(F)(F)C(F)(F)C(F)(F)F`: the result was inactive.

For the molecule `CC(C)OC=O`, the outcome was inactive.

As for `Oc1ccc(C2(c3ccc(O)c(C4CCCCC4)c3)CCCCC2)cc1C1CCCCC1`, the AC50 was 62.4 µM (active).

Regarding `CCCC(=O)OCC(COC(=O)CCC)OC(=O)CCC`, the result was inactive.

Take `CCn1c2ccccc2c2ccccc21`: the molecule was called inactive.

For `O=C(O)C(F)(F)C(F)(F)C(F)(F)OC(F)(C(F)(F)F)C(F)(F)F`, the result was inactive.

`O=C(c1ccccc1)c1ccc(O)cc1O`: the result was inactive.

With `CSc1ccc(Cl)cc1`, the molecule was classed as inactive.

Turning to `NC(=O)C(F)(F)C(F)(F)C(F)(F)C(F)F`, the outcome was inactive.

Regarding `OCCCc1cccnc1`, the call was inactive.

Turning to `CO[Si](C)(CCC(F)(F)C(F)(F)C(F)(F)C(F)(F)C(F)(F)C(F)(F)F)OC`, the molecule was called inactive.

Regarding `CC(C)Nc1ccc(NC(C)C)c2c1C(=O)c1ccccc1C2=O`, the outcome was inactive.

Take `CC(C)(C)c1cc(CCC(=O)OCC(COC(=O)CCc2cc(C(C)(C)C)c(O)c(C(C)(C)C)c2)(COC(=O)CCc2cc(C(C)(C)C)c(O)c(C(C)(C)C)c2)COC(=O)CCc2cc(C(C)(C)C)c(O)c(C(C)(C)C)c2)cc(C(C)(C)C)c1O`: the call was inactive.

On to `OCC(F)(F)C(F)(F)C(F)(F)C(F)(F)C(F)(F)C(F)(F)C(F)(F)C(F)(F)CO`, for which the result was inactive.

Regarding `FC(F)(F)C(F)(F)C(F)(F)C(F)(F)C(F)(F)C(F)(F)C(F)(F)CCI`, the call was inactive.

Turning to `O=C(Cl)C(F)(F)C(F)(F)C(F)(F)C(F)(F)C(F)(F)C(F)(F)C(F)(F)F`, the molecule was classed as inactive.

As for `OCCCCl`, the outcome was inactive.

For the molecule `NCC(F)(F)C(F)(F)C(F)(F)C(F)(F)C(F)(F)C(F)(F)C(F)(F)C(F)(F)F`, the call was inactive.

On to `O=S(=O)(O)CCC(F)(F)C(F)(F)C(F)(F)C(F)(F)F`, for which the call was inactive.

For `OCCC(O)CO` (stereo not given), the molecule was called inactive.

For the molecule `Cc1cc(=O)[nH]c(C(C)C)n1`, the result was inactive.

`OCCCC(F)(F)C(F)(F)C(F)(F)C(F)(F)C(F)(F)C(F)(F)C(F)(F)C(F)(F)F`: the molecule was classed as inactive.

Regarding `O=S(=O)(Cl)C(F)(F)C(F)(F)C(F)(F)C(F)(F)C(F)(F)C(F)(F)C(F)(F)C(F)(F)F`, the call was inactive.

With `C=CC(=O)OCCC(F)(F)C(F)(F)C(F)(F)C(F)(F)F`, the result was inactive.

For the molecule `C=C(C)CCCC`, the result was inactive.

As to `CC1CCCCC1`, the call was inactive.

For `COCCC(=O)OC`, the molecule was classed as inactive.

Take `CCc1ccc(C)nc1`: the molecule was classed as inactive.

On to `O=S(=O)(O)c1ccc(Cl)cc1`, for which the result was inactive.

`Oc1ccc2c(c1)CCC2`: the result was inactive.

As to `OC(O)C(F)(F)C(F)(F)F`, the molecule was classed as inactive.

For the molecule `c1ccc(C[P+](c2ccccc2)(c2ccccc2)c2ccccc2)cc1`, the molecule was called inactive.

As for `CCN=c1cc2oc3cc(NCC)c(C)cc3c(-c3ccccc3C(=O)OCC)c-2cc1C`, the outcome was inactive.

As to `CC(=O)c1ccccc1N`, the molecule was classed as inactive.

The record behind these values is PubChem BioAssay (EPA / NIEHS).
